LRH-1 inv ag – NR5A2 inverse agonism in reporter assay | O00482 | 360,000 compounds, 0.13% hits | inhibition, % at 3.6 µM | HEK293T StAR-luciferase reporter, LRH-1 transfected, 24 h | AID 602396;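 active means inhibition above the mean inhibition of all tested compounds plus 3 SD, cut at about 73% in these data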
SRC1 inh – inhibits human SRC1 coactivator. Q15788. HEK293 GAL4-SRC1 luciferase reporter, luminescence. inhibition, % at 3.6 µM. 360,000 compounds, 0.12% hits;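 active means inhibition above the campaign mean plus 3 SD, with each screening campaign given its own cutoff, cut at about 60% in these data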
Gli-Sufu block – antagonists of Gli-Sufu signaling; Sufu-KO-LIGHT fibroblasts, Gli luciferase reporter luminescence; AID 588413; 340,000 compounds, 0.74% hits; inhibition, % at 5 µM;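 active means inhibition above about 55%, limit read from the data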
SRC3 inh – inhibits human SRC3 coactivator | Q9Y6Q9 | inhibition, % at 3.6 µM | HEK293 GAL4-SRC3 luciferase reporter, luminescence | 360,000 compounds, 0.17% hits;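 active means inhibition above a per-campaign cutoff, the mean of all compounds plus 3 SD, cut at about 60% in these data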;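 further: higher means less SRC3-driven luciferase light from the GAL4 reporter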
NCOA2 inhibitor – inhibits human steroid receptor coactivator 2; HEK293 GAL4-SRC2 luciferase reporter, luminescence; inhibition, % at 9 µM; 370,000 compounds, 0.17% hits; AID 651957;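 active means inhibition above the mean inhibition of all tested compounds plus 3 SD, set per campaign, cut at about 52% in these data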
NR2F2 inh – NR2F2 (human) inhibition, primary screen; inhibition, % at 8.6 µM; HEK293T NGFI-A luciferase reporter, luminescence; P24468; 370,000 compounds, 0.7% hits;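 active means inhibition above a per-plate cutoff, mean inhibition of test wells between control levels plus 3 SD, cut at about 38% in these data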;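 further: cells cotransfected with COUP-TFII expression vector driving the NGFI-A reporter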
VP16 Luc counter – VP16 inhibition counter-screen for COUP-TFII; shares compounds with NR2F2 inh; AID 687007; inhibition, % at 8.5 µM; 2,500 compounds, 25% hits; HEK293 Gal4-VP16 luciferase reporter, luminescence; in the data active means inhibition above about 13%
NR2F2 inh conf – COUP-TFII (NR2F2) inhibition, confirmation assay; shares compounds with NR2F2 inh; HEK293 NGFI-A luciferase reporter, luminescence; inhibition, % at 8.5 µM; 2,500 compounds, 45% hits; AID 687008;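 active means mean inhibition over three repeats above a set limit taken from the earlier primary screen, cut at about 38% in these data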
Each line names hits and unclear results; the compound was inactive in the other large screens (follow-up assays come after a bar, where shown). Rows were chosen to be rich in hits. Some 1.3% of all compounds tested hit in one or more screens of this group.

Clc1ccc2nc(CNc3nc(N4CCOCC4)nc4c3ncn4-c3ccsc3)[nH]c2c1	NR2F2 inh 70 (no result: LRH-1 inv ag, SRC1 inh, Gli-Sufu block, SRC3 inh, NCOA2 inhibitor) | VP16 Luc counter 19 | NR2F2 inh conf 45
Cc1ccc(C(=O)c2cccc(N)c2)cc1C	NCOA2 inhibitor 80, NR2F2 inh 72 | VP16 Luc counter 62 | NR2F2 inh conf 41
CN(C(=O)c1ccccc1OCC(=O)Nc1ccc(Br)cc1)c1ccccc1	none (no result: LRH-1 inv ag, SRC1 inh, Gli-Sufu block, SRC3 inh)
COc1cc(NC(=O)c2cccs2)c(C(=O)OCC(=O)c2cc(C)n(-c3ccc(F)cc3)c2C)cc1OC	none
O=[N+]([O-])c1cccc(-c2nc(NCc3ccccc3)c3ccccc3n2)c1	none
